Experiment [1] relates to MILI (PIWIL2) piRISC loaded with L1MC piRNA (26 nt). The experiment is described as follows: pre-steady-state target cleavage rate (min^-1); guide: L1MC piRNA 5'p-UAACUAAAUACUAUGCAAGCUGUAGG; higher = faster piRNA-guided slicing of the target. In outline: (§1)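 The pre-steady-state cleavage rate was calculated from a burst-and-steady-state fit. Data came from Cleave-'n-Seq, in which […] transcribed, DNA-blocked target RNA library was mixed with 1 nM active affinity-purified piRISC carrying one synthetic guide, with or without 500 nM GTSF1 partner protein, in HEPES–potassium acetate buffer at 33 °C for 0–8 or 0–960 min. Uncleaved targets were sequenced and normalised to depth and to weakly complementary targets, three trials were pooled, and k3 was capped at 0.0001 min^-1.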

Experiment [2] has as its system EfPiwi piRISC loaded with L1MC piRNA (26 nt). The experiment is described as follows: pre-steady-state target cleavage rate (min^-1); auxiliary factor: 500 nM Ephydatia muelleri Gtsf1; guide: L1MC piRNA 5'p-UAACUAAAUACUAUGCAAGCUGUAGG; MIWI and MILI are mouse PIWI proteins and EfPiwi is from a freshwater sponge; tags in brackets are library labels; higher = faster piRNA-guided slicing of the target. In outline:
as §1

Where [3] appears, read: auxiliary factor: 500 nM mouse GTSF1.
Setting [4] is: auxiliary factor: none (no GTSF1).

± gives the standard deviation.

The source of these data is the supplement of paper PMC10338343.

As for UCCUGCUACAGCUAGCAUUGUAUUUAGUUA, the “pre-steady-state target cleavage rate” value was found to be 0.225 ± 0.019 in experiment [1] (setting [3]), 0.007 ± 0.0024 in experiment [1] (setting [4]) and 0.00762 ± 0.0028 in experiment [2].

Regarding UCCUGGAACAGCUUGCAUAGUAUAUUAGUUA, the “pre-steady-state target cleavage rate” value in experiment [1] (setting [3]) stood at 0.247 ± 0.019; in experiment [1] (setting [4]), 0.00778 ± 0.0024; in experiment [2], 0.0104 ± 0.0043.

Take UCCUGGAUCAGCAUGCUUAGUAUUUAGUUA: the “pre-steady-state target cleavage rate” value in experiment [1] (setting [3]) is 0.189 ± 0.019; in experiment [1] (setting [4]) it was 0.00777 ± 0.0024; in experiment [2], 0.0112 ± 0.0042.

With UCCUGGUUCAGCUUGCAUAGUAUUUUGUUA, the “pre-steady-state target cleavage rate” value in experiment [1] (setting [3]) was determined as 0.16 ± 0.03; in experiment [1] (setting [4]) it was 0.00444 ± 0.0036; in experiment [2] it was 0.00528 ± 0.0032.

Regarding UCCUCCUACAGCUUGCAUAGUAUUUACGUUA, the entries for the “pre-steady-state target cleavage rate” value in experiment [1] (setting [3]), in experiment [1] (setting [4]) and in experiment [2] were 0.265 ± 0.029, 0.00757 ± 0.0026 and 0.00783 ± 0.0029, respectively.

Consider UCCUGGAUGAGCAUGCAUAGUAUUUAGUAA, for which the entries for the “pre-steady-state target cleavage rate” value in experiment [1] (setting [3]), in experiment [1] (setting [4]) and in experiment [2] were 0.21 ± 0.024, 0.00494 ± 0.0024 and 0.00596 ± 0.0037, respectively.

Consider UCCUGGUACAGCUUCGCAUAGUAUUUAGUUA, for which the “pre-steady-state target cleavage rate” value was determined as 0.274 ± 0.021 in experiment [1] (setting [3]), 0.0125 ± 0.0035 in experiment [1] (setting [4]) and 0.038 ± 0.0086 in experiment [2].

Take UCCUCCUACACCUUGCUUAGUAUUUAGUUA: the entries for the “pre-steady-state target cleavage rate” value in experiment [1] (setting [3]), in experiment [1] (setting [4]) and in experiment [2] were 0.193 ± 0.022, 0.00665 ± 0.0019 and 0.00914 ± 0.0039, respectively.

Regarding UCCUGCUACAGCUUGCAUCGUAUUUAGUUA, the “pre-steady-state target cleavage rate” value in experiment [1] (setting [3]) was 0.168 ± 0.022; in experiment [1] (setting [4]) it was 0.006 ± 0.0019; in experiment [2], 0.0091 ± 0.0022.

For the sequence UCCUGGAUGUGCUUGCAUAGUAUUUAGUAA, the “pre-steady-state target cleavage rate” value in experiment [1] (setting [3]) turned out to be 0.246 ± 0.031; in experiment [1] (setting [4]), 0.00665 ± 0.0025; in experiment [2] it was 0.00442 ± 0.002.

Take UCCUGCUACACCUUGCAUAGUAAUUAGUUA: the “pre-steady-state target cleavage rate” value was found to be 0.157 ± 0.026 in experiment [1] (setting [3]), 0.00684 ± 0.002 in experiment [1] (setting [4]) and 0.00647 ± 0.0028 in experiment [2].

Take UCCUCCUACACUUGCAUAGUAUUUAGUUA: the “pre-steady-state target cleavage rate” value amounted to 0.248 ± 0.016 in experiment [1] (setting [3]), 0.00564 ± 0.002 in experiment [1] (setting [4]) and 0.049 ± 0.015 in experiment [2].

In the case of UCCUGGAUGAGCUUGCUUAGUAAUUAGUUA, the “pre-steady-state target cleavage rate” value was determined as 0.191 ± 0.019 in experiment [1] (setting [3]), 0.00839 ± 0.0025 in experiment [1] (setting [4]) and 0.00425 ± 0.0027 in experiment [2].

In the case of UCCUGGAACAAGCUUGCAUAGUAUUUAGUUA, the results for the “pre-steady-state target cleavage rate” value in experiment [1] (setting [3]), in experiment [1] (setting [4]) and in experiment [2] were 0.224 ± 0.012, 0.0116 ± 0.003 and 0.0156 ± 0.0043, respectively.

Take UCCUCCUACAGCUUGCAAAGUAUUUACUUA: the “pre-steady-state target cleavage rate” value stood at 0.0765 ± 0.013 in experiment [1] (setting [3]), 0.0033 ± 0.0019 in experiment [1] (setting [4]) and 0.00282 ± 0.0024 in experiment [2].

Regarding UCCUGCUACAGGUUGCAUAGUAUUUUGUUA, the “pre-steady-state target cleavage rate” value was 0.165 ± 0.028 in experiment [1] (setting [3]), 0.00477 ± 0.0031 in experiment [1] (setting [4]) and 0.0057 ± 0.0026 in experiment [2].

For the sequence UCCUCCUACAGCUUGCAUAGUACUUUAGUUA, the “pre-steady-state target cleavage rate” value was 0.216 ± 0.017 in experiment [1] (setting [3]), 0.00628 ± 0.0027 in experiment [1] (setting [4]) and 0.0115 ± 0.0051 in experiment [2].

For UCCUCCAUGAGCUUGCAUAGUAUUUAGUUA, the results for the “pre-steady-state target cleavage rate” value in experiment [1] (setting [3]), in experiment [1] (setting [4]) and in experiment [2] were 0.279 ± 0.016, 0.00711 ± 0.0021 and 0.0146 ± 0.004, respectively.

Turning to UCCUGGAUCAGCGUUGCAUAGUAUUUAGUUA, the entries for the “pre-steady-state target cleavage rate” value in experiment [1] (setting [3]), in experiment [1] (setting [4]) and in experiment [2] were 0.212 ± 0.016, 0.00789 ± 0.0028 and 0.021 ± 0.0057, respectively.
